# High-throughput results: PubChem, National Center for Advancing Translational Sciences (NCATS)
# In the library only some 21% were active in any assay of this set; here they are far more common.
# HCMV antiviral: inhibitors of human cytomegalovirus; HFF cells, HCMV-luciferase reporter, 72 h; active compounds read low; activity change, negative = inhibition, % at 57.5 µM; 4.5% of 410,000 active; AID 1259415; in the data active = activity change below about -60%; inconclusive = no clear call, values can overlap the other calls; inactive = above about -39%
#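 Human foreskin fibroblasts infected with luciferase-reporter HCMV at MOI 1 PFU/cell, compounds at two doses. Luciferase measured 72 h post infection; normalized to buffer-only basal and Salinomycin (10uM) controls.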
# Pf growth 96h: P. falciparum growth inhibition at 96 hours; P. falciparum luciferase reporter growth, 96 h; Potency, µM (doses to about 28.7 µM), hits mostly inhibitors; 6.9% of 320,000 active
#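 Erythrocytes infected with luciferase-expressing P. falciparum were dispensed at 2% hematocrit and 0.05% parasitemia (final), then incubated with compounds 96 hours at 37 C in 5% CO2. Luminescence after detection reagent addition reported growth.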
# Shiga inhibitor: Shiga toxin inhibition | Vero cells, Shiga toxin protein synthesis inhibition reporter | inhibition, % at 38.7 µM | 9.2% of 290,000 active | AID 2315; in the data active = inhibition mostly above about 28%, no sharp cut-off; inactive = mostly below about 43%
# Pf growth 48h: inhibits P. falciparum growth in the first generation, 48 h; P. falciparum luciferase growth in erythrocytes, 48 h; Potency, µM (series often up to 28.7 µM), usual class: inhibitors; 5.9% of 310,000 active
#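 Luciferase-expressing P. falciparum in infected erythrocytes (2% hematocrit, 0.1% parasitemia final) in RPMI 1640/0.5% Albumax were exposed to compound for 48 hours at 37 C, 5% CO2; growth read as luminescence.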
# CHX counter: counter-screen for Shiga toxin inhibitors: cycloheximide protein synthesis inhibition | max response, % | AID 2314 | cell reporter, cycloheximide protein synthesis inhibition counterscreen | 12% of 300,000 active; in the data active = max response mostly above about 13%, no sharp cut-off; inactive = mostly below about 14%; also: read at 38.3 µM for the half of the compounds with a filed dose
# HCV inh: blocks hepatitis C virus | Huh7.5.1 HCVcc-Cre infection, luciferase reporter, 44 h | Potency, µM (series often up to 41.8 µM), usual class: inhibitors | 3.4% of 340,000 active | AID 651820
#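 1,000 cells/well; 4 h culture; + compound; + HCVcc-Cre (~0.5 moi); 44 h; luciferase substrate, RT 15 min; read 15 sec.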
# Hits are given with their value; - = inactive; ? = inconclusive; . = not tested or not shown; [ ] = remark or other dose. Unless noted, calls follow the shape of the dose curve; as a rule, active = well fitted inhibition curve with a large enough effect; inconclusive = small, poorly fitted or top-dose-only effect, or another doubt; inactive = no such curve, though single readings can be large or run the other way.
SMILES,HCMV antiviral,Pf growth 96h,Shiga inhibitor,Pf growth 48h,CHX counter,HCV inh
CS(=O)(=O)c1[nH]nc(-c2ccccc2)c1C#N,-,-,-,-,-,-
CCc1nc2ccc(C(=O)NCC3CCCCC3)cn2c1N(C)C(=O)c1cccc(OC)c1,-,.,.,.,.,.
COc1cc(S(=O)(=O)N2CCC(c3nc4ccccc4s3)CC2)ccc1S(=O)(=O)NC1CCCC1,-,9.3µM,-,?,-,?
CCC(C)NCCOCCOc1ccc(Cl)cc1Br (centres undefined),-,-[5.75 µM],-,?,-,35.5µM
COc1cc(CNCc2ccccn2)ccc1OCc1ccc(Cl)c(Cl)c1,-,-,64,-[5.75 µM],20,-
Cc1cc(S(=O)(=O)Nc2ccc(-c3ccc(N4CCCCCC4)nn3)cc2)c(C)cc1Cl,-,.,.,.,.,.
CCOc1ccccc1N(CC(=O)Nc1c(C)n(C)n(-c2ccccc2)c1=O)S(=O)(=O)c1ccccc1,-78,?,-,?,-,-
COc1ccccc1CN1CC(C(=O)NCCCc2ccc(F)cc2)CCC1=O (centres undefined),?,?,-,-,-,-
CC(=O)Nc1ccc(/C=C2/Sc3ccccc3C2=O)cc1,.,-,-,-,-,-
CCOC(=O)C1Nc2ccc(Br)cc2C2C=CCC12 (centres undefined),-,13µM,-,?,-,-
CCCCN(C(=O)COC(=O)c1ccccc1)c1c(N)n(CCC)c(=O)[nH]c1=O,-,.,.,.,.,-
COc1ccc2nc(NC(=O)c3nc(SC(C)C)ncc3Cl)sc2c1,-,.,.,.,.,.
O=S(=O)(O)c1cccc2c(N=Nc3ccc(O)c4ncccc34)cccc12,.,-,-,?,-,?
O=C(NCCc1ccccc1)c1ccc2c(c1)N(Cc1ccccc1Cl)C(=O)c1ccccc1S2,-,.,.,.,.,.
O=C(OCC(=O)N1CCN(c2ccccc2)CC1)c1cc(Cl)ccc1[N+](=O)[O-],-,11.7µM,-,-,-,-
CCN(C)C(=O)Oc1cccc([C@H](C)N(C)C)c1,.,-,.,-,.,.
CCc1nc(C)c(C(=O)N2CCCC(C(=O)Nc3cccc(-c4cccc(C)c4)c3)C2)o1 (centres undefined),-,-,86.6,-,54.3,11.2µM
Cc1nnsc1-c1c(C(=O)N2CCOCC2)c(C)nn1-c1ccc(Cl)cc1,-,?,-,-,-,-
COc1cc(C(=O)Nc2ccc(-c3cc(C(F)(F)F)nn3-c3ccccc3)cc2)cc(OC)c1OC,-,.,.,.,.,.
O=C(c1cccc(Cl)c1)N1CCC(=O)N(C(COCc2cccc(Cl)c2)Cc2ccccc2)CC1 (centres undefined),-,13µM,-,?,-,?
O=C(CCc1nnc(Cc2c[nH]c3ccccc23)o1)NCC1CC12CCCCC2 (centres undefined),-,?,-,?,-,-
O=C(Nc1sc2c(c1C(=O)O)CCCC2)C(=O)N1CCOCC1,-,-,33.0,-,19.7,-
COc1ccccc1NC(=S)NCc1cccnc1,-,?,-,-,-,-
Cc1ccc(NC(=O)c2c([N+](=O)[O-])c(C(C)(C)C)nn2C)c(C)c1,?,?,-,?,-,?
Cc1cccc(OCC(=O)Nc2cc(C)c(C)cc2O)c1,-,-,-,3.7µM,-,-
SMILES,HCMV antiviral,Pf growth 96h,Shiga inhibitor,Pf growth 48h,CHX counter,HCV inh
COc1ccccc1NC(=O)CN1C(=O)C(c2ccc(F)cc2)=NC1(C)C,-,.,.,.,.,.
c1cncc(C2Nc3ccccc3-c3nc4ccccc4n32)c1 (centres undefined),-,-,29.2,.,30.5,?
CCOC(=O)N1CCN(c2ccc3nnnn3n2)CC1,-,2.08µM,-,.,-,-
COc1ccc(Cl)cc1NC(=O)c1cc2nc(-c3ccc(C)cc3)cc(C(F)(F)F)n2n1,-,.,.,.,.,.
CCOC(=O)CN(C(=O)COc1nc(-c2ccccc2)cc(C)c1C#N)c1ccccc1C,-,?,-,13µM,-,?
COc1ccc(C(=O)Nc2ccc3oc(-c4cccnc4)nc3c2)cc1,-,.,.,.,.,.
COc1ccc(CCn2c(C)cc(C(=O)CN3C(=O)C(=O)N(C4CCCC4)C3=O)c2C)cc1OC,-,?,.,9.28µM,.,10µM
CN1c2ccccc2-c2nc3ccccc3n2C1c1cccs1 (centres undefined),-,1.7µM,-,8.3µM,-,?
Cc1ccccc1OCCCn1c(=O)sc2ccccc21,-,-,106,-,66,?
